Data reported in PubChem BioAssay (EPA / NIEHS).
Calls of active or inactive are those of the source. Rule for the calls: active = hit-call score of the fitted dose curve at least 0.9, where 1 is the maximum; inactive = score below 0.9.

Assays:
Details in all cases: mRNA level, 48 h; actives raise or lower the signal
[1] = read-out: Glutathione S-transferase M3 (GSTM3), GSTM3 (gene 2947); assay: LTEA_HepaRG_GSTM3: Life Technologies and Expression Analysis (LTEA) Assay for Glutathione S-transferase M3 (GSTM3) using HepaRG (AID 2283501)
Summary of the method: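 GSTM3 transcript levels came from Fluidigm TaqMan qRT-PCR normalized to three housekeeping genes, fitted in both directions against DMSO. HepaRG cultures received chemicals for 48 h in serum-free induction medium (0.5% DMSO), 8 half-log concentrations up to 100 uM, duplicate.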

[2] = read-out: Heat shock 70 kDa protein 1 (HSPA1A), gene 3303; assay: LTEA_HepaRG_HSPA1A: Life Technologies and Expression Analysis (LTEA) Assay for Heat shock 70 kDa protein 1 (HSPA1A) using HepaRG (AID 2283502)
Summary of the method: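 HSPA1A induction in human HepaRG liver cells is measured after 48 h of chemical treatment (100 uM maximum, 0.5% DMSO vehicle). Expression comes from qRT-PCR normalized to endogenous controls.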

[3] = read-out: Hypoxia-inducible factor 1-alpha (Homo sapiens) (UniProt Q16665); assay: LTEA_HepaRG_HIF1A: Life Technologies and Expression Analysis (LTEA) Assay for Hypoxia-inducible factor 1 (HIF1A) Trancription factor using HepaRG (AID 2283503)
Summary of the method: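 HepaRG, 48 h exposure, 8-pt half-log series from 100 uM, 0.5% DMSO vehicle, duplicates. Readout: HIF1A transcript by qRT-PCR (Fluidigm array), housekeeping-normalised. Bidirectional curve fit vs DMSO baseline.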

[4] = read-out: 3-Hydroxy-3-Methylglutaryl-CoA Synthase 2 (HMGCS2), HMGCS2 (gene 3158); assay: LTEA_HepaRG_HMGCS2: Life Technologies and Expression Analysis (LTEA) Assay for 3-Hydroxy-3-Methylglutaryl-CoA Synthase 2 (HMGCS2) using HepaRG (AID 2283504)
Summary of the method: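 Readout is HMGCS2 transcript by qRT-PCR, housekeeping-normalised (ACTB/GAPDH/POLR2A) and fitted bidirectionally against 0.5% DMSO. Differentiated HepaRG cells received chemicals 48 h, duplicate wells, eight half-log concentrations topping at 100 uM.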

HGF (gene 3082) = assay: LTEA_HepaRG_HGF: Life Technologies and Expression Analysis (LTEA) Assay for Hepatocyte Growth Facto (HGF) using HepaRG (AID 2283505)
Summary of the method: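 HGF transcript was quantified by TaqMan qRT-PCR against three housekeeping genes after 48 h treatment of HepaRG cells. Exposure ran in duplicate over eight half-log steps topping at 100 uM in 0.5% DMSO vehicle.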

[5] = read-out: Insulin Like Growth Factor 1 (IGF1), IGF1 (gene 3479); assay: LTEA_HepaRG_IGF1: Life Technologies and Expression Analysis (LTEA) Assay for Insulin Like Growth Factor 1 (IGF1) using HepaRG (AID 2283506)
Summary of the method: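 Using human HepaRG liver cells, IGF1 transcript induction or suppression is measured 48 h after dosing across eight concentrations capped at 100 uM. Values derive from bidirectional concentration-response fitting with DMSO as baseline.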

[6] = read-out: Intercellular Adhesion Molecule 1 (ICAM1), ICAM1 (gene 3383); assay: LTEA_HepaRG_ICAM1: Life Technologies and Expression Analysis (LTEA) Assay for Intercellular Adhesion Molecule 1 (ICAM1) using HepaRG (AID 2283507)
Summary of the method: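 ICAM1 transcript levels measured by qRT-PCR, normalized to three housekeeping genes (ACTB, GAPDH, POLR2A), after 48 h chemical exposure of HepaRG cells. Duplicate eight-point half-log series from 100 uM in 0.5% DMSO; gain or loss fitted against vehicle.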

[7] = read-out: Insulin-like growth factor-binding protein 1 (IGFBP1), IGFBP1 (gene 3484); assay: LTEA_HepaRG_IGFBP1: Life Technologies and Expression Analysis (LTEA) Assay for Insulin-like growth factor-binding protein 1 (IGFBP1) using HepaRG (AID 2283508)
Summary of the method: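 Read-out is qRT-PCR transcript level normalized to three housekeeping genes, fitted in both directions against 0.5% DMSO. Differentiated HepaRG cells received eight half-log concentrations (top 100 uM) in duplicate for 48 h in serum-free induction medium.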

[8] = read-out: Interleukin 6 (IL6), IL6 (gene 3569); assay: LTEA_HepaRG_IL6: Life Technologies and Expression Analysis (LTEA) Assay for Interleukin 6 (IL6) using HepaRG (AID 2283509)
Summary of the method: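 Differentiated human HepaRG cells, plated 48 h then switched to serum-free induction medium, were exposed in duplicate for 48 h to eight half-log concentrations up to 100 uM in 0.5% DMSO. IL6 mRNA measured by qRT-PCR, normalized to ACTB/GAPDH/POLR2A.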

[9] = read-out: Interleukin 6 Receptor (IL6R), IL6R (gene 3570); assay: LTEA_HepaRG_IL6R: Life Technologies and Expression Analysis (LTEA) Assay for Interleukin 6 Receptor (IL6R) using HepaRG (AID 2283510)
Summary of the method: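 Concentration-response in human liver HepaRG cells: eight concentrations from 100 uM downward by half-logs, 48 h exposure, 0.5% DMSO vehicle. IL6R mRNA change measured by qRT-PCR and fitted in both directions relative to vehicle.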

Measured: AC50

Hypoxia-inducible factor 1-alpha (Homo sapiens), sequence (Q16665 whole entry, looked up): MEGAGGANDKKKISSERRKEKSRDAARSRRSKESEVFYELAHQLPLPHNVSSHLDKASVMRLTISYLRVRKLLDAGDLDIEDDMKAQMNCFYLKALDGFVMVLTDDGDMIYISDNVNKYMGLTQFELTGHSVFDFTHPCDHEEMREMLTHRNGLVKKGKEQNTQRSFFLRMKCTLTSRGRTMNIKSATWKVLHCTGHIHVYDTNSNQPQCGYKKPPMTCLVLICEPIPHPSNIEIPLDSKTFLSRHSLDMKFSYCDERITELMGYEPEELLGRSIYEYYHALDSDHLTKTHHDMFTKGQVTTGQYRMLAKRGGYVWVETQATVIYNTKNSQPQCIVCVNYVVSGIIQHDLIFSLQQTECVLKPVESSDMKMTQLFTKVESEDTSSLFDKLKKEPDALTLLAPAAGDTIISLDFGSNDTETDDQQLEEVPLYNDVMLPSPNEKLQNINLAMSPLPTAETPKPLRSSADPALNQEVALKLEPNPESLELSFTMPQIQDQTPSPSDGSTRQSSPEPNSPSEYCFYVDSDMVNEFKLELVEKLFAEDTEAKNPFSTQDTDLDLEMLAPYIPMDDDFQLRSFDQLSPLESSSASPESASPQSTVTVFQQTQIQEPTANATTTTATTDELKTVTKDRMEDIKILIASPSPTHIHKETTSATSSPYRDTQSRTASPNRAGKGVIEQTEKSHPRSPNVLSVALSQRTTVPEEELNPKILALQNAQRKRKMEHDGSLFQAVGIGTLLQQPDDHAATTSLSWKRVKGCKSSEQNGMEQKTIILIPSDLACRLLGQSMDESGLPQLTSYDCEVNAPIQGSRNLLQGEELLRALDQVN

O=C(O)CN(CC(=O)O)CC(=O)O
inactive: all assays above

CSc1ccc(Oc2ccc(S(N)(=O)=O)cc2CN(C)C)cc1C
active: [4] 63.9 µM | [7] 69.7 µM | [8] 88.2 µM
not listed: HGF (gene 3082)
inactive: all other assays above

CCCCC(CC)CO (stereo not drawn)
not listed: HGF (gene 3082)
inactive: all other assays above

O=C1CCCCC1
not listed: HGF (gene 3082)
inactive: all other assays above

CC(=O)OCC(COC(C)=O)OC(C)=O
not listed: HGF (gene 3082)
inactive: all other assays above

NC(=Nc1ccccc1)Nc1ccccc1
active: [7] 13.2 µM
not listed: HGF (gene 3082)
inactive: all other assays above

Cc1ccc(C(C)(C)C)c(O)c1
not listed: HGF (gene 3082)
inactive: all other assays above

CCCCCCC(CCCCCCCCCCC(=O)OCC(COC(C)=O)OC(C)=O)OC(C)=O (stereo not drawn)
not listed: HGF (gene 3082)
inactive: all other assays above

CCOCCOCCO
not listed: HGF (gene 3082)
inactive: all other assays above

CCCCC(CC)COP(=O)(OCC(CC)CCCC)OCC(CC)CCCC (stereo not drawn)
not listed: HGF (gene 3082)
inactive: all other assays above

CCCC(=O)O
not listed: HGF (gene 3082)
inactive: all other assays above

CCCCCCCCCCCCCCOS(=O)(=O)O
active: [5] 24.6 µM
not listed: HGF (gene 3082)
inactive: all other assays above

O=[Si]=O
inactive: all assays above

COC(=O)CCC(=O)OC
not listed: HGF (gene 3082)
inactive: all other assays above

O=C(Oc1ccccc1)c1cccc(C(=O)Oc2ccccc2)c1
not listed: HGF (gene 3082)
inactive: all other assays above

CC1=C(C)S(=O)(=O)CCS1(=O)=O
active: [3] 77.1 µM | [5] 50 µM
not listed: HGF (gene 3082)
inactive: all other assays above

C/C=C/C=C/C(=O)O
not listed: HGF (gene 3082)
inactive: all other assays above

COC(=O)CCCC(=O)OC
not listed: HGF (gene 3082)
inactive: all other assays above

COC(=O)[C@H]1[C@H]2C[C@@H]3c4[nH]c5cc(OC)ccc5c4CCN3C[C@H]2C[C@@H](OC(=O)c2cc(OC)c(OC)c(OC)c2)[C@@H]1OC
inactive: HGF (gene 3082)
active: [1] 42.2 µM | [2] 42.2 µM | [4] 57.8 µM | [5] 54.4 µM | [6] 28.7 µM | [7] 47.7 µM | [8] 29.1 µM | [9] 42.2 µM

Nc1nc(Cl)nc2c1ncn2[C@H]1C[C@H](O)[C@@H](CO)O1
inactive: [1] | [2] | [6]
active: [4] 1.49 µM | [5] 2.39 µM | [7] 4.82 µM | [8] 16.1 µM | [9] 0.603 µM

CC(=O)CC(c1ccccc1)c1c(O)c2ccccc2oc1=O (stereo not drawn)
not listed: HGF (gene 3082)
inactive: all other assays above

O=C1NC(=O)C(c2ccccc2)(c2ccccc2)N1
not listed: [3]
inactive: all other assays above

CC(=O)S[C@H](C(=O)N[C@H]1Cc2ccccc2[C@H]2CCC[C@@H](C(=O)O)N2C1=O)C(C)C
not listed: HGF (gene 3082)
inactive: all other assays above

CCc1nc(N)nc(N)c1-c1ccc(Cl)cc1
inactive: [1] | [2] | [6] | [8]
active: [4] 68.8 µM | HGF (gene 3082) 50 µM | [5] 11.8 µM | [7] 57.7 µM | [9] 26.7 µM

CC(=O)[C@@]1(O)CC[C@H]2[C@@H]3CCC4=CC(=O)CC[C@]4(C)[C@H]3CC[C@@]21C
not listed: [3]
inactive: all other assays above

NC1CCCCC1
not listed: HGF (gene 3082)
inactive: all other assays above

CC(C)OC(=O)C(C)(C)Oc1ccc(C(=O)c2ccc(Cl)cc2)cc1
active: [4] 4.29 µM
not listed: [3] | HGF (gene 3082)
inactive: all other assays above

c1ccc2occc2c1
not listed: HGF (gene 3082)
inactive: all other assays above

O=NO
not listed: HGF (gene 3082)
inactive: all other assays above

Oc1ccccc1O
not listed: [3]
inactive: all other assays above

CCCCCCC(C=O)=Cc1ccccc1
not listed: HGF (gene 3082)
inactive: all other assays above

CN(C)CCCN1c2ccccc2Sc2ccc(Cl)cc21
active: [2] 76.9 µM | [4] 68.6 µM | [5] 77.7 µM | [6] 77.7 µM | [7] 72.8 µM | [8] 77 µM | [9] 44.7 µM
inactive: [1]

CC(=O)O[C@]1(C(C)=O)CC[C@H]2[C@@H]3C=C(Cl)C4=CC(=O)[C@@H]5C[C@@H]5[C@]4(C)[C@H]3CC[C@@]21C
active: [2] 83.4 µM | [4] 67.1 µM | [5] 50 µM | [7] 50 µM
not listed: [3]
inactive: all other assays above

Cc1occc(=O)c1O
not listed: [3]
inactive: all other assays above

CCCCOC(=O)CCCCC(=O)OCCCC
not listed: HGF (gene 3082)
inactive: all other assays above

Cn1cnc2c1c(=O)[nH]c(=O)n2C
not listed: [3] | HGF (gene 3082)
inactive: all other assays above

CC(N)=O
not listed: [3] | HGF (gene 3082)
inactive: all other assays above

Cc1cc(SC2=C(O)C[C@@](CCc3ccc(N)cc3)(C(C)C)OC2=O)c(C(C)(C)C)cc1CO
active: [4] 16.8 µM | [5] 4.02 µM
not listed: HGF (gene 3082)
inactive: all other assays above

CC(C)NCC(O)c1ccc(O)c(O)c1 (stereo not drawn)
inactive: [5] | [6] | [7] | [8]
active: [1] 0.273 µM | [2] 0.116 µM | [4] 0.173 µM | HGF (gene 3082) 0.166 µM | [9] 9.92 µM

CCCCCCCCCCCCCCCCO
active: [9] 50 µM
not listed: HGF (gene 3082)
inactive: all other assays above

O=C(N[C@@H](c1ccccc1)[C@@H]1CCCCN1)c1cccc(C(F)(F)F)c1Cl
active: [2] 50 µM | [4] 69.4 µM | [5] 17.9 µM | [6] 61.9 µM | [7] 25.3 µM | [8] 85 µM | [9] 50 µM
inactive: [1] | [3]

CCCCCCCC(=O)OC
not listed: HGF (gene 3082)
inactive: all other assays above

Oc1ccc(O)cc1
not listed: [3]
inactive: all other assays above

Nc1nc(=S)c2[nH]cnc2[nH]1
inactive: [1] | [3] | [6] | [7]
active: [4] 7.48 µM | [5] 20.5 µM | [8] 14.8 µM | [9] 8.69 µM

Cc1cn([C@H]2C=C[C@@H](CO)O2)c(=O)[nH]c1=O
not listed: [3]
inactive: all other assays above

O=C1OC(c2ccc(O)cc2)(c2ccc(O)cc2)c2ccccc21
inactive: [5] | [6] | [7] | [8]
active: [1] 50 µM | [2] 50 µM | [4] 67.6 µM | HGF (gene 3082) 79.4 µM | [9] 50 µM

CCC(C)N(C)C(=O)c1cc2ccccc2c(-c2ccccc2Cl)n1 (stereo not drawn)
active: [5] 21.6 µM | [7] 57.6 µM
not listed: [3] | HGF (gene 3082)
inactive: all other assays above
